From PubChem BioAssay (Tox21)
Results filed as inconclusive are left out. Values without a mark were called inactive. Active and inactive are the calls of the source. Calls follow the shape of the full dose curve.

Test: qHTS assay for small molecule agonists of the p53 signaling pathway - cell viability (AID 651633);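 also: p53RE-bla HCT reporter cells with a stable beta-lactamase p53 reporter; nearly all actives have a fitted effect of over 30% in size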
Conditions: p53RE-bla HCT-116 viability, ATP luminescence, 16 h; series mostly up to 83.3 µM; activity change, negative = cytotoxicity: at the top concentration
Source text: National Center for Advancing Translational Sciences [NCATS]
NIH Chemical Genomics Center [NCGC]
U.S. Environmental Protection Agency [EPA]
National Institutes of Environmental Health Sciences [NIEHS]
National Toxicology Program [NTP]
U.S. Food and Drug Administration [FDA]
p53, a tumor suppressor protein, is activated following cellular insult, including DNA damage and other cellular stresses. The activation of p53 regulates cell fate by inducing DNA repair, cell cycle arrest, apoptosis, or cellular senescence. The activation of p53, therefore, is a good indicator of DNA damage and other cellular stresses. […] The activation of the reporter gene under culture conditions can be detected by fluorescence intensity. This cell line was used to screen the Tox21 compound library in a 1536-well plate format and to identify agonists that activate the p53 signaling pathway.
Tox21 Assay Protocol Summary:
The p53RE-bla cells were dispensed at 4,000 cells/5 ul/well in 1536-well black wall/clear bottom plates using a Multidrop dispenser. After the assay plates were incubated at a 37 C/5% CO2 incubator for 5 hours, 23 nL of compounds dissolved in DMSO, positive controls or DMSO only was transferred to the assay plate by a pin tool. The plates were incubated at 37 C for 16 hours. After 1 uL of LiveBLAzerTM B/G FRET substrate was added using a Flying Reagent Dispenser, the plates were incubated at room temperature for 2 hours, and fluorescence intensity was measured by an Envision plate reader.
For cell viability readout that measures cytotoxicity, 4 ul/well of CellTiter-Glo reagent was added into the assay plates using a Flying Reagent Dispenser. After 30 min incubation at room temperature, the luminescence intensity in the plates was measured using a ViewLux plate reader.
% is scaled to controls: 0 for no effect and ±100 for the full control effect.

Row | Compound | activity change, negative = cytotoxicity | outcome
1 | Cc1ccccc1OCC1CO1 (stereo not given) | -8.05% [at 95.3 µM] | 
2 | CCCCCCCCCCCCCCCCI | 4.41% [at 39.1 µM] | 
3 | CCCCC(=O)N(C)C | 11.2% | 
4 | OCCCCCCCl | -11.7% [at 95.3 µM] | 
5 | O=[Si]=O | 12.3% | 
6 | O=C(Oc1ccccc1C(=O)O)c1ccccc1O | 29.3% | 
7 | NC(Cc1c[nH]c2ccccc12)C(=O)O (stereo not given) | 11.9% | 
8 | CCC(O)C(C)(C)C (stereo not given) | 9.41% [at 95.3 µM] | 
9 | Nc1cc(C(=O)O)ccc1Cl | -6.8% | 
10 | O=C(O)c1ccccc1C(=O)Nc1ccc(S(=O)(=O)Nc2nccs2)cc1 | 20.8% | 
11 | CCCCCC1CCCC(=O)O1 (stereo not given) | 11.3% | 
12 | CCCCCCCCCCCCC1CO1 (stereo not given) | 8.41% | 
13 | CC(=O)/C=C/c1ccco1 | 10.4% [at 95.3 µM] | 
14 | COC(OC)C(C)c1ccccc1 (stereo not given) | -13.9% | 
15 | C[N+](C)(C)CC(O)CCl (stereo not given) | 11.1% [at 95.3 µM] | 
16 | C[C@H](CCC(=O)O)[C@H]1CC[C@H]2[C@@H]3[C@H](O)C[C@@H]4C[C@H](O)CC[C@]4(C)[C@H]3C[C@H](O)[C@]12C |  | inactive
17 | CC(=O)OCCCc1ccccc1 | -5.35% | 
18 | CC1=NN(c2ccc(S(=O)(=O)O)cc2)C(=O)C1N=Nc1ccccc1 (stereo not given) | -11.1% | 
19 | CC(=O)Nc1ccc(C)cc1 | 9.05% | 
20 | CC(C)(CO)[C@@H](O)C(=O)NCCCO | -18.1% | 

Row | Compound | activity change, negative = cytotoxicity | outcome
21 | CCN(Cc1cccc(S(=O)(=O)O)c1)c1ccccc1 | 16% | 
22 | C=CC(C)(O)CC/C=C(\C)CC (stereo not given) | 15.8% | 
23 | CCNC(=O)/C=C/c1cccc(Br)c1 | 20.2% | 
24 | CCC(C)N (stereo not given) | 21.9% | 
25 | BrC/C=C/CBr | 18.4% [at 39.1 µM] | 
26 | Cc1ccc(S(=O)(=O)NC(=O)NC2CCCCCCC2)cc1 | 6.49% | 
27 | COc1cc2c3cc1Oc1cc(ccc1O)C[C@@H]1c4c(cc(OC)c(O)c4Oc4ccc(cc4)C[C@@H]3N(C)CC2)CC[N+]1(C)C | 5.66% | 
28 | NS(=O)(=O)c1cc2c(cc1Cl)NC(CC1CCCC1)NS2(=O)=O (stereo not given) | 23.1% [at 39.1 µM] | 
29 | O=S(=O)(O)CCO | -12.9% [at 95.3 µM] | 
30 | C=CCCCCCCCCCCC | 6.07% [at 8.08 µM] | 
31 | COc1cccc2sc(N)nc12 | -10.9% [at 95.3 µM] | 
32 | C/C=C(\C)C(=O)OCC/C=C\CC | -18.5% | 
33 | C=C(C)C(=O)OCCCCCCOC(=O)C(=C)C | 0.559% | 
34 | CC(C)COC(=O)/C=C/c1ccccc1 | -23.9% | 
35 | F[Si-2](F)(F)(F)(F)F |  | inactive
36 | O=c1cc(O)c(Cl)c[nH]1 | 5.36% | 
37 | CC(C)=CC(C)(C)C | 19.8% | 
38 | CCCO | 6.48% | 
39 | CC(=O)N(CC(O)CO)c1c(I)c(C(=O)NCC(O)CO)c(I)c(C(=O)NCC(O)CO)c1I (stereo not given) | -5.15% | 
40 | CCN1CN(CC)CN(CC)C1 | 5.26% | 
